# According to the supplement of paper PMC8728848:
# The entries come from a sample that favours the strongest signals as a whole.
# B1: Arath Fbox (Arabidopsis thaliana), NP_178341.1 (protein)
# chain: EFTWGRKRRVKSESSPFDSFPEDCISYIISFTNPRDACVAATVSKTFESTVKSDIIWEKFLPADYESLIPPSRVFSSKKELYFSLCNDPVLFDDDKKSVWLEKASGKRCLMLSAMNLSIIWGDNPQYWQWIPIPESRFEKVAKLRDVCWFEIRGRTNTRVLSPRTRYSAYIVFKGVDKCYGFQNVAIEAAVGVVGQEPSRRLICFSEAIRRGRRNVVKPKQREDGWMEIELGEFFNDGGIMDNDEIEMSALETKQLNRKCGLIIQGIEIRPAKILAAAAASFLEQKLISEEDLNSAVDHHHHHH
# Key:
# Experiment in all cases: glycan array binding signal (z-score within array); higher = stronger binding
# Conditions in all cases: glycan notation: IUPAC condensed, linker removed
# [1] = target: Gal3S(b1-4)Glc
# Outline: (§1)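 Glycan array binding is given as a within-array Z-score, which can be read as non-binding when negative. The arrays, 3228 of them, came from the Consortium for Functional Glycomics database and were retained only where the protein sequence was available. Z-scores were averaged across arrays of the same protein sequence at different concentrations or buffers and across linkers.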
# [2] = target: Gal3S(b1-4)[Fuc(a1-3)]GlcNAc6S
# Outline: as §1
# [3] = target: GalNAc(b1-3)Gal(a1-4)Gal(b1-4)GlcNAc(b1-3)Gal(b1-4)Glc
# Outline: as §1
# [4] = target: GalNAc(b1-4)Gal(b1-4)Glc
# Outline: as §1
# [5] = target: GlcNAc(b1-2)Man(a1-3)[GlcNAc(b1-2)Man(a1-6)]Man(b1-4)GlcNAc(b1-4)[Fuc(a1-6)]GlcNAc
# Outline: as §1
# [6] = target: GlcNAc(b1-2)[GlcNAc(b1-6)]Man(a1-6)[GlcNAc(b1-2)Man(a1-3)]Man(b1-4)GlcNAc(b1-4)GlcNAc
# Outline: as §1
# [7] = target: GlcNAc(b1-3)Gal(b1-4)GlcNAc(b1-2)[GlcNAc(b1-3)Gal(b1-4)GlcNAc(b1-6)]Man(a1-6)[GlcNAc(b1-3)Gal(b1-4)GlcNAc(b1-2)Man(a1-3)]Man(b1-4)GlcNAc(b1-4)GlcNAc
# Outline: as §1
# [8] = target: GlcNAc(b1-3)Gal(b1-4)GlcNAc(b1-3)Gal(b1-4)GlcNAc(b1-3)GalNAc
# Outline: as §1
# [9] = target: Man(a1-3)[Man(a1-6)]Man(b1-4)GlcNAc(b1-4)GlcNAc
# Outline: as §1
# [10] = target: Man(a1-3)[Man(a1-6)]Man(b1-4)GlcNAc(b1-4)[Fuc(a1-6)]GlcNAc
# Outline: as §1
# [11] = target: Neu5Ac(a2-3)Gal(b1-3)GlcNAc(b1-2)Man
# Outline: as §1
# [12] = target: Neu5Ac(a2-3)Gal(b1-3)GlcNAc(b1-6)GalNAc
# Outline: as §1
# [13] = target: Neu5Ac(a2-3)Gal(b1-3)[Fuc(a1-4)]GlcNAc
# Outline: as §1
# [14] = target: Neu5Ac(a2-3)Gal(b1-3)[Fuc(a1-4)]GlcNAc(b1-3)Gal(b1-3)[Fuc(a1-4)]GlcNAc
# Outline: as §1
# [15] = target: Neu5Ac(a2-3)Gal(b1-4)GlcNAc(b1-2)[Neu5Ac(a2-3)Gal(b1-4)GlcNAc(b1-6)]Man(a1-6)[Neu5Ac(a2-3)Gal(b1-4)GlcNAc(b1-2)Man(a1-3)][GlcNAc(b1-4)]Man(b1-4)GlcNAc(b1-4)GlcNAc
# Outline: as §1
# [16] = target: Neu5Ac(a2-3)Gal(b1-4)GlcNAc(b1-3)Gal(b1-4)GlcNAc(b1-2)Man(a1-3)[Neu5Ac(a2-3)Gal(b1-4)GlcNAc(b1-3)Gal(b1-4)GlcNAc(b1-2)Man(a1-6)]Man(b1-4)GlcNAc(b1-4)GlcNAc
# Outline: as §1
# [17] = target: Neu5Ac(a2-3)Gal(b1-4)[Fuc(a1-3)]GlcNAc(b1-3)GalNAc
# Outline: as §1
# [18] = target: Neu5Ac(a2-3)Gal6S(b1-4)GlcNAc
# Outline: as §1
# [19] = target: Neu5Ac(a2-3)Gal6S(b1-4)[Fuc(a1-3)]GlcNAc
# Outline: as §1
# [20] = target: Neu5Ac(a2-3)[Neu5Ac(a2-6)]GalNAc
# Outline: as §1
# [21] = target: Neu5Ac(a2-6)Gal(b1-4)GlcNAc(b1-2)Man(a1-3)[GlcNAc(b1-4)][Neu5Ac(a2-6)Gal(b1-4)GlcNAc(b1-2)Man(a1-6)]Man(b1-4)GlcNAc(b1-4)GlcNAc
# Outline: as §1
# [22] = target: Neu5Ac(a2-6)Gal(b1-4)GlcNAc(b1-2)Man(a1-3)[Neu5Ac(a2-6)Gal(b1-4)GlcNAc(b1-2)Man(a1-6)]Man(b1-4)GlcNAc(b1-4)GlcNAc
# Outline: as §1
# [23] = target: Neu5Ac(a2-6)Gal(b1-4)GlcNAc(b1-2)Man(a1-6)[Gal(b1-4)GlcNAc(b1-2)Man(a1-3)]Man(b1-4)GlcNAc(b1-4)GlcNAc
# Outline: as §1
# [24] = target: Neu5Ac(a2-6)Gal(b1-4)GlcNAc(b1-2)[Neu5Ac(a2-6)Gal(b1-4)GlcNAc(b1-4)]Man(a1-3)[GlcNAc(b1-4)][Neu5Ac(a2-6)Gal(b1-4)GlcNAc(b1-2)[Neu5Ac(a2-6)Gal(b1-4)GlcNAc(b1-6)]Man(a1-6)]Man(b1-4)GlcNAc(b1-4)GlcNAc
# Outline: as §1
# [25] = target: Neu5Ac(a2-8)Neu5Ac(a2-3)[GalNAc(b1-4)]Gal(b1-4)Glc
# Outline: as §1
# [26] = target: Neu5Ac9Ac(a2-6)Gal(b1-4)GlcNAc
# Outline: as §1
# [27] = target: Neu5Gc(a2-6)Gal(b1-4)GlcNAc
# Outline: as §1
binder,measurement,setting,value
B1,glycan array binding signal (z-score),[1],1
same,glycan array binding signal (z-score),[2],2.7
same,glycan array binding signal (z-score),[3],-0.087
same,glycan array binding signal (z-score),[4],0.06
same,glycan array binding signal (z-score),[5],0.585
same,glycan array binding signal (z-score),[6],-0.389
same,glycan array binding signal (z-score),[7],0.161
same,glycan array binding signal (z-score),[8],-0.761
same,glycan array binding signal (z-score),[9],-0.721
same,glycan array binding signal (z-score),[10],-0.72
same,glycan array binding signal (z-score),[11],-0.092
same,glycan array binding signal (z-score),[12],-0.024
same,glycan array binding signal (z-score),[13],-0.597
same,glycan array binding signal (z-score),[14],0.221
same,glycan array binding signal (z-score),[15],-0.75
same,glycan array binding signal (z-score),[16],2.64
same,glycan array binding signal (z-score),[17],2.69
same,glycan array binding signal (z-score),[18],-0.45
same,glycan array binding signal (z-score),[19],-0.559
same,glycan array binding signal (z-score),[20],-0.205
same,glycan array binding signal (z-score),[21],-0.647
same,glycan array binding signal (z-score),[22],-0.41
same,glycan array binding signal (z-score),[23],3.21
same,glycan array binding signal (z-score),[24],-0.533
same,glycan array binding signal (z-score),[25],-0.467
same,glycan array binding signal (z-score),[26],-0.681
same,glycan array binding signal (z-score),[27],2.49
